Values joined by “and” are separate entries in the source; they are usually repeats but may differ in a detail not shown here. Equal entries are not always repeated. Results filed as inconclusive are left out. Active and inactive are the calls of the source. How the source made its calls: active means hit-call score of the fitted dose curve at least 0.9, where 1 is the maximum; inconclusive means response in the unintended direction; inactive means score below 0.9.
What follows are compounds tested against Cellular tumor antigen p53 (Homo sapiens) (UniProt P04637) (assay: TOX21_p53_BLA_p3_ratio: Tox21 HCT-116 p53 Agonism Beta-lactamase Assay, Ratio, Phase 3 (AID 2283596)).
Chain of Cellular tumor antigen p53 (Homo sapiens) (P04637 whole entry, looked up, the tested form may be a part): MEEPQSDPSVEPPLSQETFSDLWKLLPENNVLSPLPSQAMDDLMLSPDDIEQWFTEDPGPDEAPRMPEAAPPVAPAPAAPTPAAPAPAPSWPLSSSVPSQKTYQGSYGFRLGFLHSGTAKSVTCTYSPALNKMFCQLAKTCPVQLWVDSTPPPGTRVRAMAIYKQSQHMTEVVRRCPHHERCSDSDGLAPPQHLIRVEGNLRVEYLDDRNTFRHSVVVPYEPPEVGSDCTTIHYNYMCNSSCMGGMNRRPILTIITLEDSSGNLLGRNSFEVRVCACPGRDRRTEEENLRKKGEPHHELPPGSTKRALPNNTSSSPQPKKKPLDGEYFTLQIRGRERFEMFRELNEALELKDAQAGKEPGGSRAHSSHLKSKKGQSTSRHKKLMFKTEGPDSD
From the text: TOX21_p53_BLA_p3 is a cell-based, single-readout assay that uses HCT116, a human intestinal cell line, […] in a 1536-well plate.TOX21_p53_BLA_p3_ratio is an assay readout measuring reporter gene via receptor activity and designed using inducible reporter (beta lactamase induction) detected with GAL4 b-lactamase reporter gene. The signal is derived from the ratio of cleaved (ch2) to uncleaved (ch1) reporter gene substrate used as the measure of target activity.Data from the assay component TOX21_p53_BLA_p3_ratio was analyzed into 1 assay endpoint. This assay endpoint, TOX21_p53_BLA_p3_ratio, was analyzed in the positive analysis fitting direction relative to DMSO as the negative control and baseline of activity. Using a type of inducible reporter, gain-of-signal activity can be used to understand changes in the reporter gene as they relate to the gene TP53. Furthermore, this assay endpoint can be referred to as a primary readout, because this assay has produced multiple assay endpoints where this ratio serves a reporter gene function to understand target activity. To generalize the intended target to other relatable targets, this assay endpoint is annotated to the DNA binding intended target family, where the subfamily is tumor suppressor.
Thawing Method: Place 14 mL of pre-warmed thaw medium into a 15 mL of conical tub. Remove the vial of cells to be thawed from liquid nitrogen and thaw rapidly by placing at 37C in a water bath with gentle agitation for 1-2 minutes. Decontaminate the vial by wiping with 70% ethanol before opening in a biological safety cabinet. Transfer the vial contents drop-wise into 14 mL of thaw medium in a sterile 15-mL conical tub. Centrifuge cells at 900 rpm for 4 minutes and resuspend in thaw medium. Transfer contents to the T75 tissue culture flask containing Thaw Medium and place flask in a humidified 37C/5% CO2 incubator. Switch to growth medium at first passage.Propagation Method: Aspirate medium, rinse once in DPBS, add 0.25% Trypsin/EDTA and swirl to coat the cell evenly. Add an equal volume of Growth Medium to inactivate Trypsin after 2-3 minutes incubation at 37C. Centrifuge cells at 900 rpm for 4 minutes and resuspend in growth medium. Cell should be passage or fed at least twice a week.Assay Protocol: Harvest cells from culture in growth medium and resuspend in assay medium. 2.2 Dispense 4000 cells/5 uL/well into 1536-well black/clear bottom plates using a Multidrop dispenser. After the cells were incubated at 37C for 5 hours, 23 nL of compounds dissolved in DMSO were transferred to the assay plate by a PinTool resulting in a 217-fold dilution. Incubate the plates for 16 hours at 37C, 5% CO2. Add 1 uL of 6X LiveBLAzer FRET B/G (CCF4-AM) Substrate Mixture to each well using a BioRAPTR dispenser and incubate the plates at room temperature for 2 hours. Measure fluorescence intensity at 460 and 530 nm emission and 405 nm excitation by an Envision detector. Data is expressed as the ratio of 460nm/530nm emissions. Add 4 uL of Cell-titer Glo to each well using BioRAPTR and incubate the plates at room temperature for 2 hours. Measure fluorescence intensity by a VewLux plate reader.

Structure (SMILES) | outcome | AC50
N#CC(C#N)=C(C#N)C#N | inactive | 
CNC(=O)Oc1ccccc1C(C)C | inactive | 
CC[N+]1(C)CCCC(OC(=O)C(O)(c2ccccc2)c2ccccc2)C1 (stereo not given) | inactive | 
C(CCOCC1CO1)COCC1CO1 (stereo not given) |  | 65.2 µM (active)
C=Cc1cccc(CCl)c1 | inactive | 
CCC(=O)O[C@]1(c2ccccc2)CCN(C)C[C@H]1C | inactive | 
C=CCC1([C@H](C)CCC)C(=O)NC(=O)NC1=O | inactive | 
CC[C@]1(O)CC[C@H]2[C@@H]3CCC4=CCCC[C@@H]4[C@H]3CC[C@@]21C |  | 3.62 µM (active)
CCOC(=O)C1(c2ccccc2)CCN(CCC(C#N)(c2ccccc2)c2ccccc2)CC1 |  | 41.6 µM (active) and 7.95 µM (active)
O=C1CC[C@@]2(O)[C@H]3Cc4ccc(O)c5c4[C@@]2(CCN3CC2CC2)[C@H]1O5 | inactive | 
CCCCCCC[CH2][Sn]([Cl])([Cl])[CH2]CCCCCCC |  | 21.2 µM (active)
CCCCCCCCCCCCCCCl | inactive | 
Cc1ccc2c(C)cccc2c1 | inactive | 
Cc1cccc2sc3nncn3c12 | inactive | 
CCCCCCCCCCCC[N+](C)(C)CCOc1ccccc1 |  | 84.4 µM (active) and 43.8 µM (active)
CCOP(=S)(OCC)SC(CCl)N1C(=O)c2ccccc2C1=O (stereo not given) | inactive | 
CN[C@@H](C)[C@H](O)c1ccccc1 | inactive | 
ClC=CCl | inactive | 
c1ccc(Nc2ccc3ccccc3c2)cc1 | inactive | 
C=CCN(C1=NCCN1)c1c(Cl)cccc1Cl | inactive | 

Structure (SMILES) | outcome | AC50
O=C(OCCN1CCCCC1)C(O)(c1ccccc1)c1ccccc1 | inactive | 
CC1(C)C(=O)NC(=O)NC1=O | inactive | 
C=CCSSCC=C |  | 57.5 µM (active)
CC=CCC#N | inactive | 
CC(C)[C@@]1(NC(=O)[C@@H]2C[C@@H]3c4cccc5[nH]cc(c45)C[C@H]3N(C)C2)O[C@@]2(O)[C@@H]3CCCN3C(=O)[C@H](Cc3ccccc3)N2C1=O | inactive | 
C[C@]12C[C@H]3S[C@H]3C[C@@H]1CC[C@@H]1[C@@H]2CC[C@]2(C)[C@@H](O)CC[C@@H]12 | inactive | 
O=C(O)c1cc[c]([Hg][Cl])cc1 | inactive | 
Clc1ccc(CSC(Cn2ccnc2)c2ccc(Cl)cc2Cl)cc1 (stereo not given) | inactive | 
CC(C)C(Nc1ccc(C(F)(F)F)cc1Cl)C(=O)OC(C#N)c1cccc(Oc2ccccc2)c1 (stereo not given) |  | 87.3 µM (active)
Cn1cc(C2=C(c3cn(C4CCN(Cc5ccccn5)CC4)c4ccccc34)C(=O)NC2=O)c2ccccc21 |  | 12 µM (active)
Cc1ncc(CNC(=O)N(CCCl)N=O)c(N)n1 | inactive | 
COc1cccc2c1cc([N+](=O)[O-])c1c(C(=O)O)cc3c(c12)OCO3 |  | 6.78 µM (active)
CN(C)c1ccc(N=Nc2ccccc2)cc1 | inactive | 
O=P1(N(CCCl)CCCl)NC(OO)CCO1 (stereo not given) | inactive | 
C[C@H](N)[C@H](O)c1ccc(O)c(O)c1 | inactive | 
Cn1c(CCCC(=O)O)nc2cc(N(CCCl)CCCl)ccc21 |  | 31.3 µM (active)
c1ccc2c(c1)cc1ccc3cccc4ccc2c1c34 |  | 4.14 µM (active)
CCC(C)Cl (stereo not given) | inactive | 
O=C1OC(c2ccc(O)c(S(=O)(=O)O)c2)(c2ccc(O)c(S(=O)(=O)O)c2)c2c(Br)c(Br)c(Br)c(Br)c21 | inactive | 
O=C(NC(=O)c1ccccc1Cl)Nc1ccc(OC(F)(F)F)cc1 | inactive | 
